The structures appear in SMILES notation. The campaign covered roughly 360,000 compounds. About 1,800 (0.5%) were called active. The sample holds actives, similar compounds and a random draw of the others, so the mix is not that of the screen. A number with no mark means an inactive call.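 The calls were made as follows: active = mean inhibition of at least 75% with every replicate also reaching 75%; inconclusive = mean inhibition at least 75% but some replicate below; inactive = mean inhibition below 75%.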

A short description of the assay: reduction of Shn3 3'UTR firefly luciferase signal, primary screen, Schnurri-3 inhibitor project, cell-based, Clone20 osteoblasts, set 2 (AID 588674).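 Also: 0% = median of neutral control wells and 100% = pilot-screen positive control compound.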 The settings on record: Clone20 osteoblast Shn3 3'UTR firefly luciferase, 24 h; at 12.5 µM; stronger effect = higher value.
The inhibition is the drop in the measured response relative to a control, in per cent. Take `Oc1c(CN2CCCC2)cc(COCc2ccccc2)c2cccnc12`: the inhibition is 86% (active).
With `O=C(O)Cc1ccc(NCc2ccccc2Cl)cc1` the figure was -22.2%; with `Cn1nccc1C(=O)NC1CCCc2c1cnn2-c1ccc(F)cc1F` (configuration not stated), 77.1%.
With `Cc1cc(N)n2nc(-c3ccc(C(C)(C)C)cc3)cc2n1` the figure was -5.54%.
With `O=C(NCCOc1ccccc1)c1ccccc1F` the figure was -74.7%; with `O=C(CN1CCN(C(=O)C2CCCO2)CC1)Nc1c(Cl)cccc1Cl` (configuration not stated), 1.7%.
In the case of `COc1ccc(C(C#N)=C2C=CC(=NO)c3ccccc32)cc1`, the inhibition was 18.4%.
With `Cn1c2c(c(=O)n(C)c1=O)C1c3ccccc3OCC1C(C)(C)O2` (configuration not stated) the figure was -0.463%; with `COc1ccc(NC(=O)/C(Cl)=C(/Cl)S(=O)Cc2ccc(C)cc2)cn1` (configuration not stated), 96.6% (active); with `N#Cc1c(NC(=O)c2ccc(N3CCOCC3)c([N+](=O)[O-])c2)sc2c1CCCC2`, 12%.
With `O=C(CSc1c2c(nc3ccc(Cl)cc13)CCCC2)NCc1ccco1` the figure was 89.8% (active); with `O=C(NNc1ccccc1Cl)C(O)(c1cccc(C(F)(F)F)c1)c1cccc(C(F)(F)F)c1`, 20.3%; with `O=C(CSC1=NS(=O)(=O)c2cc(F)ccc2N1)Nc1ccccc1F`, -17.3%.
With `O=C(O)C1C2C=CC(O2)C1C(=O)Nc1ccccn1` (configuration not stated) the figure was 1.15%; with `COc1ccc2c(c1)c(=Cc1ccc(N(C)C)cc1)c1cc(-c3ccccc3)[n+](C)n12`, 92.6% (active); with `CC(C)c1ccc(Cc2nnc(NCCCO)[nH]c2=O)cc1`, 7.96%.
Turning to `COCCNS(=O)(=O)c1cc(Br)ccc1OC`, the inhibition is -12.3%.
With `COc1ccc(C(=O)NCc2ccc(Cl)cc2)cc1S(=O)(=O)N1CCCC1` the figure was -1.61%; with `COc1ccc(Cc2nnc(N/N=C/c3ccccc3O)[nH]c2=O)cc1OC`, 91.1% (active); with `COc1cc(C(C)=O)ccc1OC(C)C(=O)Nc1ccc(S(=O)(=O)N2CCCC2)cc1` (configuration not stated), -9.75%.
In the case of `CC(=O)N1c2ccc(S(=O)(=O)N3CCC(C(=O)N4CCN(c5ccccc5)CC4)CC3)cc2CC1C` (configuration not stated) it was 74.2%.
In the case of `CS/C(=C\C(=O)c1ccco1)Nc1ccccc1Cl`, the inhibition was -15.1%.
With `COCCn1c(SC(C)C(=O)NC2CC2)nnc1-c1cccc(C)c1` (configuration not stated), the inhibition was 1.3%.
In the case of `Fc1cccc(Cc2c(-c3ccc(Cl)cc3)nc3ccc(Cl)cn23)c1` it was -13.4%; in that of `C=CCn1c(COc2cccc3cccnc23)nnc1SCC(=O)OC`, 0.069%.
In the case of `COc1cc(SC)ccc1C(=O)NNC(=O)C1COc2ccccc2O1` (configuration not stated), the inhibition is 4.8%.
In the case of `CN(C)S(=O)(=O)c1cccc(NC(=O)COC(=O)C2(c3ccccc3F)CCCC2)c1` it was 12.1%; in that of `COc1cc(OC)cc(C(=O)NC2CCN(C(=O)N3c4ccccc4Sc4ccccc43)CC2)c1`, 38.1%; in that of `Cc1c(Br)c([N+](=O)[O-])nn1CC(=O)Nc1sc2c(c1C(=O)OC(C)C)CCC(C)C2` (configuration not stated), -5.32%.
For the compound `CC(=O)Nc1ccc(NC(=O)C(C)OC(=O)C2CC(=O)N(CCc3ccccc3)C2)cc1` (configuration not stated), the inhibition is -14.3%.
Regarding `Cc1onc(-c2ccccc2Cl)c1C(=O)N(Cc1ccc(N(C)C)cc1)C(C)C`, the inhibition was 15%.
In the case of `CCCN(CC(=O)Nc1ccccc1OC)C(=O)CCC(=O)c1ccc(F)cc1` it was 8.98%; in that of `COc1ccc2c(c1OC)C(=O)OC2Nc1nc(-c2ccccc2)cs1` (configuration not stated), 89.4% (active).
As to `COc1cccc2sc(N(CCCN(C)C)C(=O)CCS(=O)(=O)c3ccccc3)nc12`, the inhibition was 97.2% (active).
With `COc1cc(NC(=O)C2=C(C)OCCS2)c(Cl)cc1C(=O)NCCCN1CCCC(C)C1` (configuration not stated) the figure was -6.28%.
With `CCOC(=O)C(=Cc1ccccc1)C(=O)c1ccccc1` the figure was 40.1%.
For the compound `COc1ccc(C(C)(O)c2nc(-c3ccc(C)c(C)c3)cs2)cc1` (configuration not stated), the inhibition is 8.01%.
With `COc1ccc(-c2ccc(C(=O)NCCN3CCOCC3)c3occc23)c(C)c1` the figure was 12.3%.
In the case of `Cc1cc(C)c(S(=O)(=O)N2CCCC2CNC(=O)c2ccc3c(c2)OCO3)c(C)c1` (configuration not stated) it was 7.24%; in that of `O=C(O)c1[nH]c2ccccc2c1C(c1cccc(O)c1)c1c(C(=O)O)[nH]c2ccccc12`, 0.858%.
With `NC(c1csc(NC(=O)Nc2cccc(C(F)(F)F)c2)n1)C1CCCCC1` (configuration not stated) the figure was 92% (active); with `Cc1ccccc1N1CCN(CCCN2C(=O)C3CCCCN3C2=O)CC1` (configuration not stated), 2.03%; with `Cc1cccc(CN2CCC(CNC(=O)Nc3ccc(F)c(Cl)c3)CC2)c1`, 31.4%.
For the compound `O=c1[nH]c2cccnc2n(CCNc2ncc(C(F)(F)F)cc2Cl)c1=O`, the inhibition is 2.77%.
`O=C(Cn1cc(C(=O)C2CC2)c2ccccc21)Nc1ccccc1Cl`: the inhibition is 87.4% (active).
With `Cc1ccc(-n2c(=O)c(C#N)cc3c(=O)n4ccccc4nc32)cc1C` the figure was 6.55%; with `CC(=O)c1ccccc1NC(=O)CC1(CC(=O)O)CCCCC1`, -24.1%.
In the case of `COc1ccccc1NC(=O)C(C)OC(=O)c1ccc(-n2cnnn2)cc1` (configuration not stated) it was 1.76%; in that of `Fc1ccc2[nH]c3c(N4CCSCC4)ncnc3c2c1`, 89.7% (active); in that of `O=C(NCc1cccs1)c1ccc2c(c1)ncn2C1CCCC1`, -25.6%.
Consider `COc1ccccc1OCCNc1cc(N2CCOCC2)ccc1[N+](=O)[O-]`, for which the inhibition was 40.1%.
With `Cc1ccc(S(=O)(=O)N2C[C@]3(O)C[C@@H]4C(=O)N(c5ccccc5)C(=O)[C@@H]4C[C@]3(OC(=O)NC3CC3)C2)cc1` the figure was 7.81%.
With `Cc1nnc(N/N=C/c2ccccn2)[nH]c1=O` the figure was 90.6% (active); with `COc1cc(F)ccc1-c1cc(C(=O)NCC2CCCCC2)[nH]n1`, -10.1%.
Regarding `COc1ccccc1NC(=O)COC(=O)Cc1ccc(S(=O)(=O)N2CCCCC2)s1`, the inhibition was -14.6%.
In the case of `CC(C)OC(=O)c1ccc(NCc2cc(O)ccc2O)cc1Cl`, the inhibition is 95.7% (active).
With `CC(C)Cn1cnc2c(SCc3ccc(Cl)cc3)nc(N)nc21` the figure was 11.7%.

Source of the values: PubChem BioAssay AID588674 (Broad Institute, 2011).
